Out of some 220,000 compounds screened, about 2,000 (0.91%) were called active. Roughly 2% stayed inconclusive and do not appear here. The list is a sample of the results. Potency and affinity values are given separately. Unmarked numbers belong to inactive results. Rule as the data show it: inconclusive = inhibition above about 80% without an active follow-up result; inactive = below that; test concentration not stated here.
Test: M. tuberculosis H37Rv growth inhibitors, H37Rv strain (AID 1626);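 also: bacteria incubated seven days before Alamar blue readout; 0% = bacteria only wells and 100% = bacteria with antibiotic wells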
Conditions: hits give high values, concentration not given here

Row | SMILES | inhibition [%]
1 | Cc1ccc(C(=O)N(c2ccccc2)C2CC(C)N(C(=O)c3ccco3)c3ccccc32)cc1 (stereo not drawn) | 0.9
2 | CCn1c(SCC(=O)Nc2nccs2)nnc1-c1ccccc1 | -4.51
3 | Clc1cc2nc[nH]c2cc1Cl | -8.63
4 | CCCc1cc(=O)[nH]c(SCc2csc(-c3ccccc3)n2)n1 | -1.65
5 | Nc1nnc(-c2cccc(F)c2)s1 | 1
6 | CC1CN(c2ccc(S(=O)(=O)N3CCOCC3)cn2)CC(C)O1 (stereo not drawn) | -1.99
7 | CC(=O)c1cc(C#N)c(SCc2ccc(F)cc2)nc1C | -3.8
8 | Cc1ccc(S(=O)(=O)CCN2CCC(n3cccc3)CC2)cc1 | -2.9
9 | O=C(/C=C/c1ccc(N2CCCCC2)c([N+](=O)[O-])c1)c1ccc(O)cc1 | 52.4
10 | O=C(/C=C/c1cccc([N+](=O)[O-])c1)Nc1ccc(NC(=O)c2cccs2)cc1 | 3.17
11 | COc1ccc(Oc2ccc(/C=C/C(=O)c3cccc(OC)c3)cc2[N+](=O)[O-])cc1 | 4.34
12 | O=C(/C=C/c1cccc([N+](=O)[O-])c1)Nc1cccc(NC(=O)c2cccs2)c1 | 13.1
13 | COc1cc(/C=C/C(=O)OCC(=O)NC(=O)NC(C)C)ccc1OCC#N | 11.7
14 | COc1cc(/C=C/C(=O)c2ccccc2O)cc(OC)c1OC | -1.73
15 | COc1cc(/C=C/C(=O)OCC(=O)NC(=O)NC(C)(C)C)ccc1OCC#N | 53.3
16 | COc1cc(/C=C/C(=O)O)cc(OC)c1OC | -1.87
17 | CCN(C(=O)CSc1nnc(-c2ccc(Cl)cc2)n1C)C1CCS(=O)(=O)C1 (stereo not drawn) | 1.77
18 | O=C(NCc1nnc(SCC(=O)N2CCOCC2)o1)c1cccs1 | 3.48
19 | COc1ccc(-n2cc(CNCCN3CCOC3=O)c(-c3ccccc3Cl)n2)cc1 | 2.78
20 | COC(=O)NC(NC(=S)Nc1cccc(C)c1)C(Cl)(Cl)Cl (stereo not drawn) | -2.36
21 | O=C(/C=C/c1ccc([N+](=O)[O-])cc1)NC1CC2CCC1C2 (stereo not drawn) | 73.7
22 | O=C(/C=C/c1ccccc1F)c1ccoc1 | 2.06
23 | O=C(/C=C/c1ccccc1)NC1CC2CCC1C2 (stereo not drawn) | 0.01
24 | CN(C)/C=C/C(=O)c1cccc([N+](=O)[O-])c1 | 6.88

Row | SMILES | inhibition [%]
25 | O=c1c2ccccc2ncn1CCOCCOc1cccc(Br)c1 | -2.48
26 | CC(C)(C)c1ccc(OCCOc2ccc(C(C)(C)C)cc2NC=O)c(NC=O)c1 | 7.57
27 | Cc1cc(NC(=O)CSc2ccc(-c3cccc([N+](=O)[O-])c3)nn2)no1 | 13.3
28 | Cn1c(O)c(N=NC(=O)C2COc3ccccc3O2)c2ccccc21 (stereo not drawn) | 2.52
29 | COc1ccc(Br)cc1CN(C)C(C)C(=O)Nc1cc([N+](=O)[O-])ccc1OC (stereo not drawn) | 6.06
30 | O=Nc1c(O)n(Cc2cccc(Cl)c2)c2ccccc12 | -7.32
31 | c1ccc(Cc2nn3c(COc4ccccc4)nnc3s2)cc1 | 8.35
32 | CSc1nc(C)c(Cc2c(F)cccc2Cl)c(=O)[nH]1 | -5.44
33 | C=C(C)C1CC=C(CN2CC(C)OC(C)C2)CC1 (stereo not drawn) | -0.53
34 | Cc1ccc2c(Cl)cc(Cl)c(OCC(=O)N(C(C)C)C(C)C)c2n1 | 7.37
35 | Cc1ccc(NC(=O)CN(C)C(=O)COc2c(Cl)cc(Cl)c3ccc(C)nc23)cc1 | 5.82
36 | Cc1ccc2c(Cl)cc(Cl)c(OCC(=O)O)c2n1 | -9.9
37 | COC(=O)COc1c(Cl)cc(Cl)c2ccc(C)nc12 | 70.4
38 | COCCCNC(=O)c1ccc(N2CCOCC2)c(NS(=O)(=O)c2ccc(OC)cc2)c1 | -10.8
39 | Cc1ccc(SC[C@H](c2ccccc2)N2CCN(CCc3ccccc3)CCC2=O)cc1 | 0.98
40 | COC(=O)C(C(=O)OC)c1ccc(N)cc1 | 79.1
41 | N/C(=N/OC(=O)c1ccccc1Cl)c1nonc1N | -5.25
42 | N=C(N)CCCOc1ccccc1-c1ccccc1 | 4.47
43 | O=C(CN1C(=O)c2ccccc2C1=O)Nc1ccc(N2CCOCC2)cc1 | 1.44
44 | O=C(NCCN1CCOCC1)c1ccc2c(c1)N(Cc1cccc(F)c1)C(=O)c1ccccc1S2 | 2.5
45 | Cc1cc(Nc2c(C)n(C)n(-c3ccccc3)c2=O)n2c(nc3cc(F)c(F)cc32)c1C#N | -5.9
46 | Cc1cc(Cl)n2c(nc3ccccc32)c1C#N | -11.2
47 | COC(=O)c1[nH]c2ccc(Br)cc2c1NC(=O)C(C)N1CCN(C2CCCCC2)CC1 (stereo not drawn) | -3.42
48 | CN(C(=O)COC(=O)c1c2c(nc3ccccc13)/C(=C/c1cccc([N+](=O)[O-])c1)CCC2)C1CCS(=O)(=O)C1 (stereo not drawn) | 78.5

Row | SMILES | inhibition [%]
49 | CC1CCc2nc3ccccc3c(C(=O)OCC(=O)NC3CCS(=O)(=O)C3)c2C1 (stereo not drawn) | -5
50 | Cc1nn(C)c(C(=O)Nc2ccn(Cc3ccccc3F)n2)c1[N+](=O)[O-] | -2.14
51 | O=[N+]([O-])c1ccc(NCCCO)c(S(=O)(=O)N2CCOCC2)c1 | -3.72
52 | COc1ccc2c(c1)c1ccccc1n2C | -6.03
53 | COc1ccc2c(c1)sc(=N)n2CC(=O)Nc1cc(C)cc(C)c1 | 3.49
54 | O=C(O)COc1ccccc1Cc1ccccc1 | -9.69
55 | O=C(COc1ccc(F)cc1)N1c2ccccc2CCc2ccccc21 | 6.06
56 | O=C(CCC1CCCN(c2ncccn2)C1)N1CCN(c2ccccn2)CC1 (stereo not drawn) | 0.77
57 | N#C/C(=C/c1ccncc1)c1nc2ccccc2s1 | 4.82
58 | N#C/C(=C\c1ccco1)c1nc2ccccc2s1 | 4.85
59 | Cc1ccc(OCC(=O)n2nc(C)cc2C)c(C)c1 | 10
60 | COc1ccc(N2C(=O)CC(N3CCC(c4nc5ccccc5[nH]4)CC3)C2=O)cc1 (stereo not drawn) | -1.11
61 | O=C(CN1C(=O)NC2(CCCCCCC2)C1=O)N1CCc2ccccc2C1 | -9.98
62 | CSc1nsc(SCC(=O)Nc2nc3ccc(C)cc3s2)n1 | 10.3
63 | CCn1nnnc1SCC(=O)Nc1nc2ccc(OC)cc2s1 | 1.9
64 | CSc1nsc(SCC(=O)Nc2cccc(C(C)=O)c2)n1 | -15.7
65 | CSc1nsc(SCC(=O)Nc2ccc3c(c2)OCCO3)n1 | -14.4
66 | COc1ccc2nc(NC(=O)CSc3nnnn3C3CCCCC3)sc2c1 | 0.53
67 | O=C(CSc1nc2ccccc2s1)Nc1ccc2c(c1)OCO2 | 76.4
68 | CCOc1ccc2nc(SCC(=O)NC(=O)C(C)C)sc2c1 | 3.81
69 | CSc1nsc(SCC(=O)Nc2nc3ccccc3s2)n1 | 52.1
70 | O=C1c2ccccc2C(Nc2ccc(S(=O)(=O)N3CCOCC3)cc2)N1Cc1ccco1 (stereo not drawn) | -2.41
71 | CC(CC(=O)N1CCN(c2ccc(C(F)(F)F)cn2)CC1)n1ccnc1 (stereo not drawn) | 1.81
72 | O=C(Cc1ccc(-n2c(=O)c3sccc3n(CC(=O)Nc3ccccc3F)c2=O)cc1)NCc1ccco1 | -10.9

Row | SMILES | inhibition [%]
73 | COc1cc(C(CCN2CCCC2)c2c(OC)cc(OC)c3c(-c4ccccc4)cc(=O)oc23)cc(OC)c1OC (stereo not drawn) | -3.05
74 | COc1cc(C(CCN2CCCC(C)C2)c2c(OC)cc(OC)c3c(-c4ccccc4)cc(=O)oc23)cc(OC)c1OC (stereo not drawn) | 71
75 | COc1cc(OC)c2c(-c3ccccc3)cc(=O)oc2c1C(CC(=O)N1CCOCC1)c1ccc(N(C)C)cc1 (stereo not drawn) | -7.25
76 | COc1ccc(C(CC(=O)N2CCCC(C)C2)c2c(OC)cc(OC)c3c(-c4ccccc4)cc(=O)oc23)cc1 (stereo not drawn) | -5.32
77 | O=C(Cc1c(Cl)cccc1Cl)Nc1cccc(S(=O)(=O)N2CCOCC2)c1 | 9.23
78 | OC(COc1ccc(-c2ccccc2)cc1)CN1CCOCC1 (stereo not drawn) | 8.22
79 | CCOc1ccccc1NC(=O)Cn1c(=O)oc2ccccc21 | 6.54
80 | Cc1nn(-c2ccccn2)c2c1C(c1ccccc1Cl)C1=C(N2)c2ccccc2C1=O (stereo not drawn) | 5.6
81 | Cc1nn(-c2ccccn2)c2c1C(c1c(F)cccc1Cl)C1=C(N2)c2ccccc2C1=O (stereo not drawn) | 8.57
82 | Cc1cc(C)c(C#N)c(Oc2ccc(O)cc2)n1 | 8.87
83 | O=C1C=C(c2cccs2)CC(c2cccs2)C1n1cnc([N+](=O)[O-])c1 (stereo not drawn) | 8.22
84 | CC(=O)C1C(=O)C=C(c2cccs2)CC1c1ccccc1 (stereo not drawn) | 2.98
85 | Cc1ccc(S(N)(=O)=O)c(C)c1N1CCCC1=O | -3.84
86 | COc1ccc(-c2noc(CCC(=O)Nc3cc(OC)ccc3OC)n2)cc1 | 3.07
87 | Cc1ccc(-c2noc(CCC(=O)NCCCN3CCN(c4ccc(F)cc4)CC3)n2)cc1 | -9.54
88 | COc1cc(OC)c(NC(=O)CCc2nc(-c3ccc(C)cc3)no2)cc1Cl | -0.67
89 | COc1ccc(CCC(=O)Nc2ccc3c(c2)OCCO3)cc1 | -2.09
90 | COc1ccc(-c2noc(CCC(=O)Nc3cccc(C)c3)n2)cc1 | 78.2
91 | Cc1ccc(-c2noc(CCC(=O)Nc3ccc4c(c3)OCO4)n2)cc1 | 67.5
92 | COc1ccc(-c2noc(CCC(=O)NCCCN3CCN(c4ccc(F)cc4)CC3)n2)cc1 | 8.36
93 | COc1ccc(-c2noc(CCC(=O)Nc3cc(Cl)c(OC)cc3OC)n2)cc1 | 14.3

Source: PubChem BioAssay AID1626 (SRMLSC, 2009)
